Compound activity (PubChem BioAssay)
In the library only some 7.5% were active in any assay of this set; here they are far more common.
Rab9 promoter act: Rab9 promoter activation | Huh7 Rab9 promoter-luciferase reporter, luminescence, 24 h | Potency, µM (series often up to 9.22 µM), for the others: at the highest dose activation, negative = inhibition, most hits filed as activators | actives 2.8% (n = 320,000); note: % of control where 0% means no effect; nearly all actives have a fitted effect of over 60% in size
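Cells were plated at 1500 per well in reduced-serum medium with 10% FBS and left 2 h. Compound in DMSO was then added for 24 h at 37 °C. Reporter signal was read by luminescence after 10 min with luciferase detection reagent.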
ELG1 genotoxic: induces genotoxicity in HEK293T cells with luciferase-tagged ELG1. actives 1.3% (n = 330,000). HEK293T ELG1-luciferase reporter, luminescence, 16 h. Potency, µM (titrated, usually from 46 µM), for the others: at the highest dose activity change, positive = activation, hits mostly activators. AID 504466; note: % of control where 0% means no effect; nearly all actives have a fitted effect of over 60% in size
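Genotoxic stress is detected as increased luminescence from luciferase-tagged ELG1 in HEK293T cells, measured with ONE-Glo after a 16 hr treatment at 37 °C.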
FLuc counter: inhibits or activates purified firefly luciferase, miR-21 counter-screen; AID 588342; Potency, µM (doses to about 57.5 µM), for the others: at the top dose activity change, negative = inhibition, hits mostly inhibitors; purified FLuc, Km substrates, luminescence inhibition; P08659; actives 6.9% (n = 360,000);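 note: plate controls were vehicle for no effect and reference inhibitor for full effect; nearly all actives have a fitted effect of over 55% in size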
Target sequence (P08659 whole entry, looked up): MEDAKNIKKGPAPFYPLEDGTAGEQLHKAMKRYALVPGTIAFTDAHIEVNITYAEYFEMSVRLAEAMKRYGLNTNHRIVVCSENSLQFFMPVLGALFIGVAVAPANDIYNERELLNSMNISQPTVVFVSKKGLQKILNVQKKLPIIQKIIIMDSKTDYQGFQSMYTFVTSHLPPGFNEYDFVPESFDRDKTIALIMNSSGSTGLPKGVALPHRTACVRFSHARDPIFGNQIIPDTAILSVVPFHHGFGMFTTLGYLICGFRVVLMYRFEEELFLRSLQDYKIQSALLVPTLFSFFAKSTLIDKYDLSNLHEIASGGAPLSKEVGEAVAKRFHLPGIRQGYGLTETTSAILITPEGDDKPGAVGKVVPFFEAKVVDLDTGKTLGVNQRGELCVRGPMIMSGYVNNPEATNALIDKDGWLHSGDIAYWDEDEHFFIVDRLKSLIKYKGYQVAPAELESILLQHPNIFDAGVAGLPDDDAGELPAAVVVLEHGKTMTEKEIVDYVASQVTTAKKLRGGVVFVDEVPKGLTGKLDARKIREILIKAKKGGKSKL
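Purified P. pyralis luciferase (10nM final) with 10uM D-luciferin and 10uM ATP (Km levels) in 50mM Tris acetate pH 7.5, 10mM Mg acetate, 0.01% Tween-20, 0.05% BSA; qHTS 6-point titration, ~60 µM downward; luminescence read.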
SMN2 splice up: SMN2 splice variant enhancement; AID 1458; actives 2.8% (n = 210,000); HEK293 SMN2-luciferase splicing reporter, luminescence, 30-36 h; Potency, µM (top dose mostly 46.1 µM), inactives show at the highest dose activity change, positive = activation, actives largely listed as activators; note: % of control where 0% means no effect; nearly all actives have a fitted effect of over 55% in size
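HEK293 cells carry an SMN2 […]–luciferase reporter in which exon 7 inclusion puts luciferase in frame. Cells were plated 10-12 h before compound addition, then incubated 30-36 h at 37C. ONE-Glo luminescence was read; sodium butyrate at 4.5 mM final served as control.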
NPC1 prom act: NPC1 promoter activation; Huh7 NPC1 promoter luciferase reporter, 24 h; Potency, µM (top dose mostly 9.22 µM), for the others: top-dose activation, actives largely listed as activators; actives 2.4% (n = 320,000); note: % of control where 0% means no effect; nearly all actives have a fitted effect of over 60% in size
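Stable NPC1-promoter luciferase Huh7 line; cpd (DMSO) 24 h, 37 °C, 5% CO2; Amplite luciferase reagent 10 min RT; luminescence readout. qHTS format.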
An asterisk follows results filed as active; ? = inconclusive; · = no result shown; [ ] = another dose, or the depositor's remark. Calls come from the whole dose curve; as a rule, active = well fitted curve in the direction sought with a large enough effect; inconclusive = small, poorly fitted or top-dose-only effect, or another doubt; inactive = no such curve, though single readings can be large; an effect the other way counts as inactive or inconclusive. Potency is the fitted concentration of half-maximal effect.

SMILES | Rab9 promoter act | ELG1 genotoxic | FLuc counter | SMN2 splice up | NPC1 prom act
O=C(Nc1cccc(Cl)c1N1CCCCC1)c1ccc2c(c1)OCCO2 | 2.3% | -0.4% | 3.3% | 16.7% | -5.6%
COc1ccc(CC2=CC(=O)c3ccccc3C2=O)cc1 | 16.7% | 11.5% | 2.39µM* | · | -5.1%
Cc1ccc(/C=C2\SC(=S)N(CCCC(=O)N3CCOCC3)C2=O)cc1 | -18.2% | -12.0% | 21.3µM* | · | -1.0%
Cc1nn(-c2cccc(C(F)(F)F)c2)c(Cl)c1/C=N/Nc1cccc(C(=O)O)c1 | 0.1µM* | 0.411µM* | 1.51µM* | 0.398µM* | 0.112µM*
Clc1ccccc1Nc1nc(-c2cccnc2)cs1 | 0.708µM* | ? | 1.69µM* | 2.82µM* | 3.16µM*
C=CCn1c(=O)c2ccccc2n2c(SCC(=O)Nc3cc(C)on3)nnc12 | 2.5% | 4.9% | 3.1% | -21.9% | 1.2%
O=C1NC(=S)S/C1=C\C=C\c1ccc([N+](=O)[O-])o1 | -48.8% | ? | 23.9µM* | · | -42.5%
CCN1/C(=C/C=C/c2sc3ccccc3[n+]2CC)Sc2ccccc21 | -44.7% | ? | 21.3µM* | · | -40.3%
O=C(O)CCC(=O)/C=C/c1ccccc1 | 11.6% | -1.5% | -10.6% | · | -2.6%
COc1ccccc1C(=O)NNC(=O)c1cccc(F)c1 | ? | ? | 15.1µM* | 3.16µM* | ?
Cc1cccc(NC(=O)CN2C(=O)N/C(=C/c3cc(C)n(-c4cccnc4)c3C)C2=O)c1 | -2.3% | ? | 1.3% | -49.5% | 9.5%
O=c1ccc(-c2n[nH]c(=S)n2-c2ccc(F)c(Cl)c2)n[nH]1 | -6.2% | -0.2% | -5.1% | ? | -3.8%
CSc1ccccc1OCc1cc(C(=O)NCc2cccc(C)n2)no1 | 3.98µM* | ? | 12µM* | · | 2.82µM*
O=c1[nH]nc(-c2ccc(OCc3ccc(Cl)cc3Cl)cc2)o1 | -3.4%[1.84 µM] | 8.2% | ? | · | -3.6%
CCC(Oc1ccccc1)C(=O)N1CCN(C(=O)C(CC)Oc2ccccc2)CC1 (configuration not stated) | -15.3% | -6.4% | -1.3% | 0.4% | -2.3%
Cc1ccccc1S(=O)(=O)Oc1ccc2ccc(O)cc2c1 | -3.3% | 8.2% | 16.9µM* | · | 26.4%
O=C(Nc1ccc(N2CCCC2)cc1)C(Cl)c1ccccc1 (configuration not stated) | 24.7% | 10.9% | 8.49µM* | -10.1% | -1.2%
COc1ccc(C(=O)NC(=S)Nc2ccccc2F)cc1 | 1.41µM* | ? | 2.69µM* | 12.6µM* | 1.78µM*
CCc1nn2c(=O)cc(COC(=O)c3ccccc3)nc2s1 | · | · | 16.9µM* | · | ·
COc1ccc(/C=N/Nc2cc(OC)ncn2)cc1 | 1µM* | 1.84µM* | 0.953µM* | · | 3.55µM*
CN(CCCS(=O)(=O)[O-])c1ccc(/C=C/c2ccc3ccccc3[n+]2C)cc1 | -3.4% | -0.6% | -11.3% | · | -4.7%
Cc1cc(NC(=O)CSc2ncc(C(=O)Nc3ccccc3)c(=O)n2C)no1 | · | · | -3.7% | · | ·
COc1cc(-c2nc3cnccn3c2Nc2ccc(C)cc2)ccc1O | -2.6% | 13µM* | -8.9% | 17.8µM* | 1.1%
CCOC(=O)c1c(/N=C/N(C)C)sc(/C=N/Nc2ccccc2)c1-c1ccccc1Cl | 2.1% | -2.3% | 12µM* | · | -3.2%
COc1cc(Cl)cc(/C=C/c2ccc3ccccc3n2)c1OC(C)=O | 2.51µM* | ? | 6.75µM* | 2.51µM* | 2µM*
SMILES | Rab9 promoter act | ELG1 genotoxic | FLuc counter | SMN2 splice up | NPC1 prom act
COC(=O)c1ccc(CC(=O)c2nc3ccccc3s2)cc1 | 2.82µM* | ? | 3.01µM* | 0.9%[1.84 µM] | ?
CCc1ccn2cc(-c3cc(-c4ccccc4)no3)nc2c1 | -35.8% | ? | 0.0675µM* | · | -30.6%
COc1ccc(CCNC(=O)c2nnn(-c3ccccc3OC)c2N)cc1OC | 16.5% | -2.9% | -0.4% | -0.9% | -2.8%
CCOc1ccc(NC(=O)c2ccc(-c3csc(C)n3)cc2)cc1 | -4.9% | -11.8% | -2.5% | · | 0.5%
CCCN1C(=O)C(=O)N(CC(=O)c2cc(C)n(C3CC3)c2C)C1=O | 1.41µM* | ? | ? | · | 2.82µM*
COc1cccc(-c2oc3ccc(C)cc3c(=O)c2O)c1 | · | · | 2.69µM* | 10µM* | ·
